{"source": "PubChem BioAssay (Tox21)", "note": "Records with an inconclusive call do not appear. Values without a mark were called inactive. Activity calls are given as the source filed them. The call rests on the fitted dose curve; in most records, active means well fitted inhibition curve with a large enough effect in the repeat runs; inconclusive means weak or mixed curves; inactive means no such curve, though single readings can be large or run the other way. On the % scale 0 is the no-effect control and ±100 the full control effect; potency means the concentration at half of the fitted maximal effect.", "data": [{"test": "qHTS assay to identify small molecule antagonists of the estrogen related receptor (ERR) signaling pathway (AID 1224819; further: nearly all actives have a fitted effect of over 50% in size)", "details": "ERR reporter cell line, luciferase inhibition; series mostly up to 46.1 µM; activity change, negative = inhibition: at the top concentration", "from_the_text": "National Center for Advancing Translational Sciences [NCATS]\nNIH Chemical Genomics Center [NCGC]\nU.S. Environmental Protection Agency [EPA]\nNational Institutes of Environmental Health Sciences [NIEHS]\nNational Toxicology Program [NTP]\nU.S. Food and Drug Administration [FDA]\nEstrogen related receptors (ERRs), the first orphan nuclear receptors discovered, play an important role in the control of cellular energy metabolism. ERRs are required for high-energy production in response to the environmental challenges. ERR-alpha was also identified as an adverse marker for breast cancer progression; ERR-alpha-positive tumors have a poor prognosis. To screen and to identify environmental compounds that perturb the ERR signaling pathways could provide valuable information for potential therapeutic or preventive measures in the treatment of metabolic disease. For identifying ERR antagonists, ERR cell line (provided by NTP) has been used to screen LOPAC library.\nTox21 Assay Protocol Summary:\nThe ERR cells were dispensed at 2,000 cells/5 ul/well in 1536-well white plates using a Multidrop dispenser. After the assay plates were incubated at a 37 C/5% CO2 incubator for 6 hours, 23 nL of compounds dissolved in DMSO, positive and negative controls or DMSO only was transferred to the assay plate by a pin tool. The plates were incubated at 37 C for 18 hours. 4 ul/well of One-Glo reagent was added into the assay plates using a Flying Reagent Dispenser. After 30 min incubation at room temperature, the luminescence intensity in the plates was measured using a ViewLux plate reader.", "values": [{"smiles": "O=C(/C=C/c1ccc(O)cc1)c1ccc(O)cc1O", "activity change, negative = inhibition": "11.8%"}, {"smiles": "O=C(c1ccc2c(c1)OCCO2)N1CCCCC1", "activity change, negative = inhibition": "31.2%"}, {"smiles": "CCCCCCCCCCC/C=C\\C(C)(C)/C=C\\CCCC(=O)O", "activity change, negative = inhibition": "-17.6%"}, {"smiles": "CN[C@H](CC(=O)O)C(=O)O", "activity change, negative = inhibition": "12.7%"}, {"smiles": "Cc1cccc(C)c1OCC(N)C(C)C", "note": "(stereo not given)", "activity change, negative = inhibition": "20.9%"}, {"smiles": "O=[N+]([O-])c1ccc(-c2nc(-c3ccc(F)cc3)c(-c3ccncc3)[nH]2)cc1", "Potency": "13.3 µM (active)"}, {"smiles": "O=C(O)CNC(=O)C(CS)Cc1ccccc1", "note": "(stereo not given)", "activity change, negative = inhibition": "11.9%"}, {"smiles": "CC(=O)/C(C)=N/O", "activity change, negative = inhibition": "-9.56%"}, {"smiles": "c1ccc2occc2c1", "activity change, negative = inhibition": "16.4% [at 92.2 µM]"}, {"smiles": "O=C(O)c1cc(=O)c2ccccc2[nH]1", "activity change, negative = inhibition": "3.94%"}, {"smiles": "CNC(=O)c1cc2c(cn1)[nH]c1ccccc12", "activity change, negative = inhibition": "14%"}, {"smiles": "C=C1C(=O)O[C@@H]2[C@H]3O[C@]3(C)CCC=C(C)CC[C@@H]12", "activity change, negative = inhibition": "12.5%"}, {"smiles": "COC(=O)[C@H]1[C@H]2C[C@H]3c4[nH]c5ccccc5c4CCN3C[C@H]2CC[C@@H]1O", "activity change, negative = inhibition": "6.81%"}, {"smiles": "Cc1cc(NC(=O)Nc2ccc3c(ccn3C)c2)sn1", "activity change, negative = inhibition": "54.6%"}, {"smiles": "COc1cccc(-c2cc(=O)c3ccccc3o2)c1N", "activity change, negative = inhibition": "105%"}, {"smiles": "O=S(=O)(c1cccc2c(I)cccc12)N1CCCNCC1", "activity change, negative = inhibition": "12.3%"}, {"smiles": "CCN(CC)CCOC(=O)c1cc(Cl)c(N)cc1OC", "activity change, negative = inhibition": "10.1%"}, {"smiles": "N#Cc1cc([N+](=O)[O-])c2sc(C(N)=O)[n+]([O-])c2c1", "activity change, negative = inhibition": "-17.3%"}, {"smiles": "Nc1ccc2c3c(cccc13)C(=O)NC2=O", "activity change, negative = inhibition": "2.62%"}, {"smiles": "CCOC(=O)[C@H](CCc1ccccc1)N[C@@H](C)C(=O)N1[C@H](C(=O)O)C[C@H]2CCCC[C@@H]21", "activity change, negative = inhibition": "5.21%"}, {"smiles": "NC(=Nc1ccccc1)NC(=O)c1nc(Cl)c(N)nc1N", "activity change, negative = inhibition": "30.1%"}, {"smiles": "NS(=O)(=O)c1ccc(-n2nc(C(F)(F)F)cc2-c2ccc(Cl)cc2)cc1", "activity change, negative = inhibition": "-23.9%"}, {"smiles": "O=c1cc(O)cc(/C=C/c2ccc(O)c(O)c2)o1", "activity change, negative = inhibition": "4.74%"}, {"smiles": "N=C(N)SCCN", "activity change, negative = inhibition": "-4.95%"}, {"smiles": "C=CCN1CCc2cc(O)c(O)cc2C(c2ccccc2)C1", "note": "(stereo not given)", "activity change, negative = inhibition": "14.2%"}, {"smiles": "O=C(/C=C/c1ccc(O)c(O)c1)OCCc1ccccc1", "activity change, negative = inhibition": "18.2%"}, {"smiles": "CCCOC(=O)c1c(-c2ccccc2)nc(CC)c(C(=O)SCC)c1CCC", "activity change, negative = inhibition": "11.7%"}, {"smiles": "O=C(O)C1=CCNCC1", "activity change, negative = inhibition": "3.06%"}, {"smiles": "Nn1nnc2ccccc21", "activity change, negative = inhibition": "9.6%"}, {"smiles": "CN1CCN(c2nc3cc(C(F)(F)F)ccc3n3cccc23)CC1", "activity change, negative = inhibition": "-13.6%"}, {"smiles": "CC[C@@H]1Cc2cc(O)ccc2C2=C1c1ccc(O)cc1C[C@H]2CC", "Potency": "14.4 µM (active)"}, {"smiles": "CC1CCN(CC[C@H]2CCCN2S(=O)(=O)c2cccc(O)c2)CC1", "activity change, negative = inhibition": "19.3%"}, {"smiles": "NC[C@H]1O[C@@H](n2cnc3c(N)ncnc32)[C@H](O)[C@@H]1O", "activity change, negative = inhibition": "-3.03%"}, {"smiles": "OC[C@H]1O[C@@H](n2cnc3c(NC4CCCCC4)ncnc32)[C@H](O)[C@@H]1O", "activity change, negative = inhibition": "13.8%"}, {"smiles": "CN(CCCOc1ccc(Cc2ccccc2)cc1)CCC(=O)O", "activity change, negative = inhibition": "-8.31%"}, {"smiles": "CC(=O)N[C@H](C(=O)O)C(C)(C)SN=O", "activity change, negative = inhibition": "10.3%"}, {"smiles": "N=C(N)SCCc1cnc[nH]1", "activity change, negative = inhibition": "-6.43%"}, {"smiles": "C[C@@H]1C(=O)NC2=Nc3cccc(Cl)c3CN21", "activity change, negative = inhibition": "13.5%"}, {"smiles": "CCCCCC(O)CCCC(=O)O", "note": "(stereo not given)", "activity change, negative = inhibition": "6.96%"}, {"smiles": "O=C1Cc2c([nH]c3ccc(Br)cc23)-c2ccccc2N1", "activity change, negative = inhibition": "112%"}]}]}
